PD-1 reversal = activators reversing PD-1 mediated T-cell inhibition, primary screen, luminescence, primary human CD4 T cells, PD-L1 beads; CellTiter-Glo 96 h; 29,000 tested, under 10 active; activation, % (test concentration not listed); call rule not given here;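 further: 0% = median vehicle wells and 100% = positive control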
Hedgehog inh = Hedgehog pathway signaling inhibitors, primary screen, luminescence, Shh-LIGHT2 cells, Gli-luciferase | inhibition, % (test concentration not listed) | 2.1% of 22,000 active | Shh-LIGHT2 Gli-luciferase reporter, 30 h | AID 2313, 2010;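 active means mean inhibition across valid replicates above about 65%, limit read from the data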;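 further: pathway switched on by Shh-conditioned medium diluted 1 in 25 in low serum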
MITF inhib = inhibitors of MITF, primary screen, MITF inhibitor project, cell-based, luminescence; inhibition, % (test concentration not listed); TRPM1 promoter luciferase, 24 h; AID 2240, 2010; 0.28% of 37,000 active; in the data active means inhibition above about 85%;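 further: human melanocyte line stably carrying TRPM1 promoter luciferase reporter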
NOMO-1 viab = NOMO-1 AML cell viability reduction, primary screen, STK33 inhibitor project, CellTiter-Glo luminescence. inhibition, % (concentration not given with the values). AID 2330, 2010. NOMO-1 AML viability, 72 h. 7.5% of 37,000 active; in the data active means inhibition above about 80%
* = called active by the depositor; ? = inconclusive; . = no result shown. Compounds with a hit are over-represented: about 8.1% of the library has one in this group of screens.

SMILES	PD-1 reversal	Hedgehog inh	MITF inhib	NOMO-1 viab
C[C@H](CO)N1C[C@H](C)[C@H](CN(C)S(=O)(=O)c2ccc(Cl)cc2)Oc2c(NC(=O)c3ccc(-c4nccs4)cc3)cccc2C1=O	-1.4	94.6*	13.5	84.0*
C[C@@H]1CN([C@H](C)CO)C(=O)c2cccc(NC(=O)NC3CCCCC3)c2O[C@H]1CN(C)Cc1ccc(C(=O)O)cc1	0.7	10.6	-1.3	13.7
COc1ccc(NC(=O)N(C)C[C@H]2Oc3ccc(NC(=O)CCC(F)(F)F)cc3CC(=O)N([C@H](C)CO)C[C@H]2C)cc1	-0.7	-6.9	-1.8	14.0
COc1ccc(-n2c(CC#N)nnc2SCc2c(C)c(C)c(C)c(C)c2C)cc1	-0.2	19.3	10.9	101.7*
C[C@H](CO)N1C[C@H](C)[C@H](CN(C)S(=O)(=O)c2cccs2)Oc2ccc(NC(=O)NC3CCCCC3)cc2CC1=O	-0.6	-16.3	1.2	10.1
COC(=O)c1ccc(Cl)c(NC(=O)CN(c2ccccc2Br)S(C)(=O)=O)c1	1.1	.	8.5	94.7*
CSC1=C(C#N)C(=O)NC(c2ccc(Cl)cc2)S1 (stereo unspecified)	-4.4	0.0	6.4	115.7*
COc1ccc(CN(C)C[C@H]2Oc3ccc(NC(=O)CCCCCC(=O)Nc4ccccc4N)cc3CC(=O)N([C@@H](C)CO)C[C@H]2C)cc1	1.5	.	7.4	74.7
C[C@@H]1CN([C@H](C)CO)C(=O)c2cc(NC(=O)Nc3ccc(C(F)(F)F)cc3)ccc2O[C@H]1CN(C)Cc1ccc(C(F)(F)F)cc1	-10.0	3.6	15.2	114.4*
C[C@H]1CN([C@@H](C)CO)C(=O)c2cc(NC(=O)Nc3ccccc3)ccc2O[C@H]1CN(C)Cc1ccc(Cl)c(Cl)c1	-2.3	21.1	28.3	99.6*
COc1ccc(-c2oc3c(OC)c(OC)c(OC)c(O)c3c(=O)c2OC)cc1OC	-4.2	24.0	-21.0	107.3*
C[C@@H]1CN([C@H](C)CO)C(=O)c2cccc(NC(=O)Nc3ccccc3)c2O[C@H]1CN(C)Cc1ccc(C(=O)Nc2ccccc2N)cc1	-3.5	.	9.4	138.8*
CC1(C)CC[C@]2(C(=O)O[C@@H]3OC[C@H](O[C@@H]4OC[C@H](O)[C@H](O)[C@H]4O)[C@H](O)[C@H]3O)CC[C@]3(C)C(=CCC4[C@@]5(C)C[C@H](O)[C@H](O[C@@H]6O[C@H](C(=O)O)[C@@H](O)[C@H](O[C@@H]7OC[C@H](O)[C@H](O)[C@H]7O)[C@H]6O)[C@@](C)(CO)C5CC[C@]43C)[C@@H]2C1 (stereo partly specified)	1.6	-11.5	1.1	-6.7
C[C@H](CO)N1C[C@H](C)[C@H](CN(C)S(=O)(=O)c2ccc(Cl)cc2)Oc2c(NC(=O)Nc3ccc4c(c3)OCO4)cccc2C1=O	-0.4	109.7*	-12.8	2.7
COc1cc(C(=O)N=C2C(C)=CC(=O)C=C2C)cc(OC)c1OC	-6.1	.	2.7	134.7*
CC(=O)Nc1ccc(NC(=O)CNS(=O)(=O)c2c(C)cc(C)cc2C)cc1	4.7	.	-4.1	-3.1
Cc1ccc(-c2nc3ccccc3[nH]2)cc1NC(=O)COc1ccccc1[N+](=O)[O-]	-14.5	.	85.6*	119.1*
C[C@H]1CN([C@@H](C)CO)C(=O)c2cccc(NC(=O)NC3CCCCC3)c2O[C@H]1CN(C)Cc1ccc(C(=O)Nc2ccccc2N)cc1	-0.6	.	15.3	128.5*
CCOC(=O)c1c(C)n(C)c2ccc(OC(=O)CN3C(=O)c4ccccc4C3=O)cc12	.	.	-8.0	10.5
CCc1ccc(C(=O)Oc2ccc(C#N)cc2)cc1	0.9	.	-5.0	69.3
Cc1[nH]c2ccccc2c1/C=C/c1nc2ccccc2c(=O)n1CCCO	-2.3	.	-1.2	4.0
Cc1ccc(S(=O)(=O)Nc2ccc3c(c2)C(=O)N([C@@H](C)CO)C[C@@H](C)[C@H](CN(C)Cc2ccccc2)O3)cc1	.	-0.8	-5.6	19.5
CNC[C@H]1Oc2ccc(NC(=O)NC(C)C)cc2C(=O)N([C@H](C)CO)C[C@@H]1C	1.9	.	0.7	-22.3
C[C@@H]1CN([C@@H](C)CO)C(=O)Cc2cc(NC(=O)NC3CCCCC3)ccc2O[C@@H]1CN(C)Cc1ccncc1	-0.6	-21.6	-7.3	-1.5
Cc1ccc(S(=O)(=O)c2nc(-c3ccccc3)oc2NCCN2CCOCC2)cc1	.	.	1.3	-3.8
SMILES	PD-1 reversal	Hedgehog inh	MITF inhib	NOMO-1 viab
COc1cc(-c2cc(=O)c3c(O)c(OC)c(OC)c(O)c3o2)ccc1O	.	34.0	.	.
C[C@H](CO)N1C[C@H](C)[C@@H](CN(C)Cc2ccc3c(c2)OCO3)Oc2c(NC(=O)Nc3cccc4ccccc34)cccc2C1=O	.	25.2	18.4	?
COc1ccc(NC(=O)Nc2cccc3c2O[C@H](CN(C)Cc2ccc(C(F)(F)F)cc2)[C@@H](C)CN([C@H](C)CO)C3=O)cc1	-1.8	4.7	15.9	106.2*
Cc1noc(C)c1NC(=O)N(C)C[C@@H]1Oc2ccc(NC(=O)NC3CCCCC3)cc2C(=O)N([C@@H](C)CO)C[C@H]1C	1.9	21.1	2.7	-31.7
Cc1noc(C)c1S(=O)(=O)Nc1ccc2c(c1)C(=O)N([C@@H](C)CO)C[C@@H](C)[C@H](CN(C)Cc1ccc(C(=O)Nc3ccccc3N)cc1)O2	-1.6	.	-16.0	11.7
CN(CC(=O)Nc1ccc(C(N)=O)cc1)S(=O)(=O)c1ccc2ccccc2c1	0.6	.	13.0	20.2
CCC(=O)Nc1nonc1-c1nc2ccccc2n1Cc1cc(OC)ccc1C	-4.5	.	40.4	129.6*
C[C@@H]1CN([C@@H](C)CO)C(=O)Cc2cc(NS(=O)(=O)c3cccs3)ccc2O[C@@H]1CN(C)Cc1ccc(C(=O)Nc2ccccc2N)cc1	-0.2	.	16.6	89.6*
C[C@@H]1CN([C@@H](C)CO)C(=O)Cc2cc(NC(=O)Nc3ccc(C(F)(F)F)cc3)ccc2O[C@@H]1CN(C)Cc1ccccc1	.	3.5	9.2	?
COC(=O)c1cccc(NC(=O)CN(c2ccc(Cl)c(C(F)(F)F)c2)S(C)(=O)=O)c1C	-0.9	.	-21.6	142.4*
COc1ccc(CN(C)C[C@@H]2Oc3ccc(NC(=O)CCCCCC(=O)Nc4ccccc4N)cc3CC(=O)N([C@@H](C)CO)C[C@@H]2C)cc1	-0.4	.	27.4	126.8*
C[C@H](CO)N1C[C@H](C)[C@H](CN(C)S(=O)(=O)c2ccc(Cl)cc2)Oc2ccc(NC(=O)NC3CCCCC3)cc2CC1=O	.	-9.5	26.4	119.4*
C=C(C)[C@@]12O[C@@H]1[C@@]1(C)C(=CC2=O)CC[C@@H](O)[C@@H]1C	0.1	49.8	47.5	113.9*
C[C@H](CO)N1C[C@H](C)[C@H](CN(C)Cc2ccc(Cl)c(Cl)c2)Oc2ccc(NS(=O)(=O)c3ccc(Cl)cc3)cc2C1=O	-0.7	19.4	24.1	60.4
C[C@@H]1CN([C@H](C)CO)C(=O)c2cccc(NC(=O)Nc3ccc(C(F)(F)F)cc3)c2O[C@H]1CN(C)C(=O)Nc1ccc2c(c1)OCO2	-6.1	-0.6	39.9	115.6*
CS(=O)(=O)N(CC(=O)Nc1ccc(Cl)c(C(F)(F)F)c1)c1cccc(C(F)(F)F)c1	-5.6	.	27.3	?
C[C@H](CO)N1C[C@H](C)[C@H](CN(C)S(=O)(=O)c2ccc(Cl)cc2)Oc2ccc(NC(=O)Nc3ccccc3)cc2CC1=O	.	34.2	20.4	110.6*
C[C@@H]1CN([C@@H](C)CO)C(=O)Cc2cc(NC(=O)Nc3ccc(C(F)(F)F)cc3)ccc2O[C@@H]1CN(C)Cc1ccc(Oc2ccccc2)cc1	-0.9	15.1	5.2	127.6*

From PubChem
